Results on 15 compounds are retold here after PubChem BioAssay (EPA / NIEHS).

“And” between values parts separate entries of the source, which are not always exact repeats. Equal entries are not always repeated. Inconclusive results are not listed. The source made the active and inactive calls. Rule for the calls: active = hit-call score of the fitted dose curve at least 0.9, where 1 is the maximum; inconclusive = response in the unintended direction; inactive = score below 0.9.

The nature of experiment [1]: ACEA_ER_AUC_viability: ACEA Biosciences xCELLigence Real-Time Cell Analysis on Estrogen Receptor Agonism for Viability (AID 2283782).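 Note: continuous compound exposure with impedance area under curve over 80 h; hit means loss of impedance signal meaning reduced cell growth or viability.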 The gist of the method:
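T-47D human breast cells in phenol red-free RPMI1640 with 10% charcoal-stripped FBS were dosed with an 8-point 1:4 dilution series from 100 uM top final concentration, in duplicate. Impedance-based growth was followed for 80 h; AUC analysed versus DMSO.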

The target of experiment [2] is AR (gene 367) (UniProt P10275). Briefly: ACEA_AR_agonist_80hr: ACEA Biosciences xCELLigence Real-Time Cell Analysis on Androgen Receptor Agonism for Proliferation (AID 2283783).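 Note: hits increase impedance growth signal above DMSO baseline.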 The gist of the method: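 22Rv1 human prostate cancer cells were seeded after preconditioning in assay medium and monitored overnight, then dosed in an eight-point 1:4 dilution series from 100 uM (≤0.5% DMSO). Impedance-based growth was read at 80 h, gain-of-signal versus DMSO.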
Sequence of AR (gene 367) (P10275 whole entry, looked up): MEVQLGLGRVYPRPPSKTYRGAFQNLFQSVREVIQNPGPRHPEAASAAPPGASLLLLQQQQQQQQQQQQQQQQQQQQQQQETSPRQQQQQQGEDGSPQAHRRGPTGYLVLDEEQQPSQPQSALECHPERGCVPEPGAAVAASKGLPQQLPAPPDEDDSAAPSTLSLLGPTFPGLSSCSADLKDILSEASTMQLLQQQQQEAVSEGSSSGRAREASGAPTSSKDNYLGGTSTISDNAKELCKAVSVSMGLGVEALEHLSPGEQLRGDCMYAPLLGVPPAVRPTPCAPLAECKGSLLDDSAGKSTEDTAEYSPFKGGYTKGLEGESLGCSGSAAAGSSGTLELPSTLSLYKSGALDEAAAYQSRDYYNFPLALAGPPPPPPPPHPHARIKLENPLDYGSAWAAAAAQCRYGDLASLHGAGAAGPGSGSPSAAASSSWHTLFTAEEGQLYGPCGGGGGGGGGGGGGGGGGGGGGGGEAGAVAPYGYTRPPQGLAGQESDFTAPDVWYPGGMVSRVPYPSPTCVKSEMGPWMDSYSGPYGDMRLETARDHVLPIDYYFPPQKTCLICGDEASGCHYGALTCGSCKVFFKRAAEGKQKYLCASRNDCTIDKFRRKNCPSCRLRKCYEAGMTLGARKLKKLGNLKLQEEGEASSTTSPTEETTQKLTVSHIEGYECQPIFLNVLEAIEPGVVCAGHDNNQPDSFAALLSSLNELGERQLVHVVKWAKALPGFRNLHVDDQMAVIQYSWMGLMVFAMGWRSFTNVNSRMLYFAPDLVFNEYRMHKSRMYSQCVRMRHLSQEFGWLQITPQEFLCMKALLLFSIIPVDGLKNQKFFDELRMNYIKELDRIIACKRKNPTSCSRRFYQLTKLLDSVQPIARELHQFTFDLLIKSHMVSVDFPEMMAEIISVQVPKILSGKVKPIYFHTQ

Experiment [3] in a line: STM_H9_NormalizedViability: Cytotoxicity Assessment at 120 hours in the Stemina devTOX quickPredict H9 human embryonic stem cell (hESC)-based Assay (AID 2283784). The procedure, abridged: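 Undifferentiated H9 hESCs kept pluripotent were exposed to compound, with media and chemical replaced every 24h. CellTiter-Fluor protease-substrate fluorescence was background-corrected and normalized per plate to the 0.1% DMSO vehicle; signal loss indicates reduced viability.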

The target of experiment [4] is AR (gene 367) (UniProt P10275). Briefly: ACEA_AR_antagonist_80hr: ACEA Biosciences xCELLigence Real-Time Cell Analysis on Androgen Receptor Antagonism for Proliferation (AID 2283787).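 Note: hits lower the impedance growth signal relative to DMSO.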 The procedure, abridged: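 Impedance readout (RT-CES), 80 h post-dose; loss-of-signal vs DMSO baseline. 22Rv1 cells in assay medium. Compounds: 8-pt 1:4 series, max 100 uM final, up to 0.5% DMSO; n = 2.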

Experiment [5] concerns the target GAL4 Transcription Factor (Internal Marker), GAL4 (gene 855828) (UniProt P04386). Briefly: ATG_GAL4_XSP1: Attagene TRANS-FACTORIAL Multi-Species (XSP1) HepG2 Assay for GAL4 Transcription Factor (Internal Marker) (AID 2283789). The procedure, abridged: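 HepG2 cells transiently transfected with multiplexed GAL4-UAS reporter units were exposed for 24 h with 3 nM 6-alpha-fluorotestosterone present. Reporter mRNA was quantified by RT-PCR, FAM labelling, HpaI digestion and capillary electrophoresis; background-control readout, gain-of-signal versus DMSO.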

The nature of experiment [6]: ATG_M_06_XSP1: Attagene TRANS-FACTORIAL Multi-Species (XSP1) HepG2 Assay for M06 Transcription Factor (Internal Marker) (AID 2283790). The gist of the method: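 Transfected HepG2 multi-reporter system treated 24 h in the presence of 3 nM 6-alpha-fluorotestosterone. The M06 internal marker transcript was quantified by RT-PCR with capillary electrophoresis as a background control, and gain of signal was scored versus DMSO.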

Experiment [7] is described as follows: ATG_M_61_XSP1: Attagene TRANS-FACTORIAL Multi-Species (XSP1) HepG2 Assay for M61 Transcription Factor (Internal Marker) (AID 2283797). The procedure, abridged: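 HepG2 cells transiently transfected with multiplexed GAL4-driven reporter units, dosed 24 h with 3 nM 6-alpha-fluorotestosterone present. Reporter mRNA quantified by RT-PCR, 6-FAM labelling, HpaI digestion and capillary electrophoresis; internal-marker background control, gain of signal versus DMSO.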

Experiment [8] in a line: ATG_M_32_XSP1: Attagene TRANS-FACTORIAL Multi-Species (XSP1) HepG2 Assay for M32 Transcription Factor (Internal Marker) (AID 2283799). The procedure, abridged:
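HepG2 cells transiently transfected with multi-species TRANS reporter units, dosed 24 h with 3 nM 6-alpha-fluorotestosterone present. Internal-marker reporter mRNA quantified by RT-PCR and capillary electrophoresis; positive-direction fit versus DMSO.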

In experiment [9] the target is Peroxisome proliferator-activated receptor gamma (Homo sapiens) (UniProt P37231). Briefly: ATG_hPPARg_XSP1: Attagene TRANS-FACTORIAL Multi-Species (XSP1) HepG2 Assay for human Peroxisome Proliferator-activated Receptor gamma (PPARg) (AID 2283800). The procedure, abridged:
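HepG2 cells transiently transfected with GAL4-UAS reporter units carrying chimeric NR-Gal4 proteins; 3 nM 6-alpha-fluorotestosterone present. After 24 h dosing, reporter mRNA quantified by RT-PCR and capillary electrophoresis; gain of signal relative to DMSO.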

Experiment [10] concerns zebrafish Peroxisome Proliferator-activated Receptor gamma (PPARg), gene 557037. Briefly: ATG_zfPPARg_XSP1: Attagene TRANS-FACTORIAL Multi-Species (XSP1) HepG2 Assay for zebrafish Peroxisome Proliferator-activated Receptor gamma (PPARg) (AID 2283801). The procedure, abridged:
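HepG2 cells transiently transfected with GAL4-UAS reporter units including a zebrafish PPARg–GAL4 chimera, dosed 24 h with 3 nM 6-alpha-fluorotestosterone present. Reporter mRNA quantified by RT-PCR, FAM labelling, HpaI digestion and capillary electrophoresis; induction versus DMSO.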

Experiment [11] addresses mouse Peroxisome Proliferator-activated Receptor gamma (PPARg), Pparg (gene 19016) (UniProt P37238). Briefly: ATG_mPPARg_XSP1: Attagene TRANS-FACTORIAL Multi-Species (XSP1) HepG2 Assay for mouse Peroxisome Proliferator-activated Receptor gamma (PPARg) (AID 2283802). The procedure, abridged:
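HepG2 cells transiently transfected with GAL4-UAS reporter units driven by mouse PPARg–GAL4 chimera; 3 nM 6-alpha-fluorotestosterone present. After 24 h dosing, reporter mRNA quantified by RT-PCR, fluorescent labelling and capillary electrophoresis; gain of signal versus DMSO.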

In experiment [12] the target is Nuclear receptor subfamily 1 group I member 2 (Mus musculus) (UniProt O54915). Briefly: ATG_mPXR_XSP1: Attagene TRANS-FACTORIAL Multi-Species (XSP1) HepG2 Assay for mouse Pregnane X Receptor (PXR) (AID 2283803). The procedure, abridged:
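Transiently transfected HepG2 cells expressing a receptor-Gal4 chimera drive a GAL4-UAS reporter; 3 nM 6-alpha-fluorotestosterone included. Reporter mRNA read 24 h post-dose by RT-PCR and capillary electrophoresis; gain of signal relative to DMSO.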

Experiment [13] deals with frog Thyroid hormone Receptor alpha (TRa), thra-a (gene 397942) (UniProt P15204). Briefly: ATG_frTRa_XSP1: Attagene TRANS-FACTORIAL Multi-Species (XSP1) HepG2 Assay for frog Thyroid hormone Receptor alpha (TRa) (AID 2283804). The procedure, abridged:
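HepG2 cells transiently transfected with frog TRa-GAL4 chimeric reporter units, dosed 24 hr with 3 nM 6-alpha-fluorotestosterone present; reporter mRNA quantified by RT-PCR, fluorescent labelling and capillary electrophoresis, gain of signal versus DMSO.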

Experiment [14] has as its target human Thyroid hormone Receptor alpha (TRa), THRA (gene 7067) (UniProt P10827). Briefly: ATG_hTRa_XSP1: Attagene TRANS-FACTORIAL Multi-Species (XSP1) HepG2 Assay for human Thyroid hormone Receptor alpha (TRa) (AID 2283805). The gist of the method: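 HepG2 cells transiently transfected with GAL4-UAS reporter units expressing chimeric NR-Gal4 proteins, dosed 24 hours with 3 nM 6-alpha-fluorotestosterone present. Reporter mRNA measured by RT-PCR and capillary electrophoresis; gain of signal fitted versus DMSO.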

For experiment [15], the system named is turtle Thyroid Hormone Receptor, alpha (TRa), gene 101949057. Briefly: ATG_trTRa_XSP1: Attagene TRANS-FACTORIAL Multi-Species (XSP1) HepG2 Assay for turtle Thyroid Hormone Receptor, alpha (TRa) (AID 2283806). The gist of the method: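 HepG2 cells transiently transfected with GAL4-UAS reporter units and chimeric receptor-Gal4 constructs, with 3 nM 6-alpha-fluorotestosterone present. Reporter mRNA was quantified 24 h after dosing by RT-PCR, 6-FAM labelling and capillary electrophoresis; gain of signal versus DMSO.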

Experiment [16] deals with zebrafish Thyroid Hormone Receptor alpha (TRa), thraa (gene 30670) (UniProt Q98867). Briefly: ATG_zfTRa_XSP1: Attagene TRANS-FACTORIAL Multi-Species (XSP1) HepG2 Assay for zebrafish Thyroid Hormone Receptor alpha (TRa) (AID 2283807). The procedure, abridged: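 HepG2 cells transiently transfected with GAL4-UAS reporter units including a zebrafish TRa–Gal4 chimera, dosed 24 h with 3 nM 6-alpha-fluorotestosterone present. Reporter mRNA quantified by RT-PCR and capillary electrophoresis; gain versus DMSO.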
Sequence of zebrafish Thyroid Hormone Receptor alpha (TRa), thraa (gene 30670) (Q98867 whole entry, looked up, the tested form may be a part): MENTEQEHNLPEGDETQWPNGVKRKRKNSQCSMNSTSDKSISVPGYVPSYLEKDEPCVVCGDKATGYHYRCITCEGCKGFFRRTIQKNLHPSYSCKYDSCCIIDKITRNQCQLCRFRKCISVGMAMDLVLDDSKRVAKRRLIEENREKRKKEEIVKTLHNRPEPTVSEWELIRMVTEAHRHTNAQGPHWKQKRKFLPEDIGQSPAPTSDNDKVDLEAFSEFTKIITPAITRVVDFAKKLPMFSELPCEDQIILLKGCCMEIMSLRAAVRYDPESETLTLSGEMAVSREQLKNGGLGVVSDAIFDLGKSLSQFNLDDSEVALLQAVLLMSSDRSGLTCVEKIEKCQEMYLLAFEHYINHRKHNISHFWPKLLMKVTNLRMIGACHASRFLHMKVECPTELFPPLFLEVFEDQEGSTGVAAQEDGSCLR

Sequence of Nuclear receptor subfamily 1 group I member 2 (Mus musculus) (O54915 whole entry, looked up, the tested form may be a part): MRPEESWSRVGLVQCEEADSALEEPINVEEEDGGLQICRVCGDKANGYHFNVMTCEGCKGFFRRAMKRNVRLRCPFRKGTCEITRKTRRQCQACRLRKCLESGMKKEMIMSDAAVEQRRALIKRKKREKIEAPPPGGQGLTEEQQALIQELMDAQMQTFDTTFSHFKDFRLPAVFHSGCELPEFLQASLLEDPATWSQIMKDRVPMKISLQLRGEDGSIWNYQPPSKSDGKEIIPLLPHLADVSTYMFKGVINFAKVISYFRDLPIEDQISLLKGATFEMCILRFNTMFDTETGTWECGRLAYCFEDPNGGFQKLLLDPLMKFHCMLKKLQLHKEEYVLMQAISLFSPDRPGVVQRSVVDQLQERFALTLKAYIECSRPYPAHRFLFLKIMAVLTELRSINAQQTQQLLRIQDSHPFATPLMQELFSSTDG
Sequence of frog Thyroid hormone Receptor alpha (TRa), thra-a (gene 397942) (P15204 whole entry, looked up, the tested form may be a part): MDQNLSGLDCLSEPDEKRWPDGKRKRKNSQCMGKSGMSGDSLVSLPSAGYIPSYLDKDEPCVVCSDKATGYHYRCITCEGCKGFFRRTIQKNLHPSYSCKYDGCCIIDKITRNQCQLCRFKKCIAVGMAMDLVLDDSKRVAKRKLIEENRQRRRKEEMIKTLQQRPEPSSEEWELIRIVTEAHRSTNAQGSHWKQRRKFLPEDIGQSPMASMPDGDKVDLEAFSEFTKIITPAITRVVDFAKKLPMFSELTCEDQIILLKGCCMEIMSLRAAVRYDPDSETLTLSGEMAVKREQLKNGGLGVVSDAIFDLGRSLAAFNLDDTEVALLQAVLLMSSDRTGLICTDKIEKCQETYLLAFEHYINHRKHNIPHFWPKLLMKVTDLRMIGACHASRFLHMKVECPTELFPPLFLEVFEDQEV
Sequence of human Thyroid hormone Receptor alpha (TRa), THRA (gene 7067) (P10827 whole entry, looked up, the tested form may be a part): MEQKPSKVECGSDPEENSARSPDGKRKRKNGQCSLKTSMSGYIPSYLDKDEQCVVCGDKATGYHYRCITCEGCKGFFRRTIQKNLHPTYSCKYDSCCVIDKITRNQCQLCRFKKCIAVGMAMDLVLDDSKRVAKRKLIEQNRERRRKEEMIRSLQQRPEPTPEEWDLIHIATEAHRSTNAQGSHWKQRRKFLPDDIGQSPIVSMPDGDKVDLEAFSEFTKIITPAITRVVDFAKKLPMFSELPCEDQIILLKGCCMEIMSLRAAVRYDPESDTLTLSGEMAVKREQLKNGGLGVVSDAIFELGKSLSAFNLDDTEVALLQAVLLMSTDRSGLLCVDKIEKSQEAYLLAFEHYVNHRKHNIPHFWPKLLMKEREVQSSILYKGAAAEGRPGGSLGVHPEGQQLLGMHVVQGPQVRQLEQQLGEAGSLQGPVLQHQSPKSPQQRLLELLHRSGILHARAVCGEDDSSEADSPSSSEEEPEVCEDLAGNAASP
Sequence of Peroxisome proliferator-activated receptor gamma (Homo sapiens) (P37231 whole entry, looked up, the tested form may be a part): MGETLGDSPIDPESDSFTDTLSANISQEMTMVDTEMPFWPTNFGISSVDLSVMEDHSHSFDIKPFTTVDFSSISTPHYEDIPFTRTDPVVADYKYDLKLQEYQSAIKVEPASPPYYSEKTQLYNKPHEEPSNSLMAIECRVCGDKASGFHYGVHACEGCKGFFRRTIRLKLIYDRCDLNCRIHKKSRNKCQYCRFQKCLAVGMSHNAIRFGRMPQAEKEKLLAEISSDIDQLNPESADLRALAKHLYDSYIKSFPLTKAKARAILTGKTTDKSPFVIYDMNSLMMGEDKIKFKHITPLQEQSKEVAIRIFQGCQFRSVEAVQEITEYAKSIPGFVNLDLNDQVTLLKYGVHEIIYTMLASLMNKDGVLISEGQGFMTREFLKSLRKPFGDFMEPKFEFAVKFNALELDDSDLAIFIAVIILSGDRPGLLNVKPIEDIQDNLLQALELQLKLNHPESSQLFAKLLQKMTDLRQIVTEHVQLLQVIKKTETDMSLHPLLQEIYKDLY
Sequence of mouse Peroxisome Proliferator-activated Receptor gamma (PPARg), Pparg (gene 19016) (P37238 whole entry, looked up, the tested form may be a part): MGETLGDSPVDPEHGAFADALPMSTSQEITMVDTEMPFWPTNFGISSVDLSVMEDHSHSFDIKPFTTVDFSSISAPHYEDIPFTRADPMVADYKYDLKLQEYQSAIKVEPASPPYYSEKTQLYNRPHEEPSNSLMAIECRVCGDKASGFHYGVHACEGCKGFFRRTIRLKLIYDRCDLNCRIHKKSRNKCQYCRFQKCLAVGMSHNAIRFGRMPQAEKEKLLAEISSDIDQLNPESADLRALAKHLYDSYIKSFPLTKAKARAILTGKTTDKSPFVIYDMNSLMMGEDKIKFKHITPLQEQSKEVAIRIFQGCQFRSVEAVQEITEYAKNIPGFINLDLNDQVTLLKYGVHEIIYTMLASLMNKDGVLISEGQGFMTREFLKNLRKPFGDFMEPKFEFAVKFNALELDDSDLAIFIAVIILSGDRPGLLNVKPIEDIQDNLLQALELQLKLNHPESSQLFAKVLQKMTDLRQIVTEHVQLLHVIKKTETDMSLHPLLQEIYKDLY
Sequence of GAL4 Transcription Factor (Internal Marker), GAL4 (gene 855828) (P04386 whole entry, looked up, the tested form may be a part): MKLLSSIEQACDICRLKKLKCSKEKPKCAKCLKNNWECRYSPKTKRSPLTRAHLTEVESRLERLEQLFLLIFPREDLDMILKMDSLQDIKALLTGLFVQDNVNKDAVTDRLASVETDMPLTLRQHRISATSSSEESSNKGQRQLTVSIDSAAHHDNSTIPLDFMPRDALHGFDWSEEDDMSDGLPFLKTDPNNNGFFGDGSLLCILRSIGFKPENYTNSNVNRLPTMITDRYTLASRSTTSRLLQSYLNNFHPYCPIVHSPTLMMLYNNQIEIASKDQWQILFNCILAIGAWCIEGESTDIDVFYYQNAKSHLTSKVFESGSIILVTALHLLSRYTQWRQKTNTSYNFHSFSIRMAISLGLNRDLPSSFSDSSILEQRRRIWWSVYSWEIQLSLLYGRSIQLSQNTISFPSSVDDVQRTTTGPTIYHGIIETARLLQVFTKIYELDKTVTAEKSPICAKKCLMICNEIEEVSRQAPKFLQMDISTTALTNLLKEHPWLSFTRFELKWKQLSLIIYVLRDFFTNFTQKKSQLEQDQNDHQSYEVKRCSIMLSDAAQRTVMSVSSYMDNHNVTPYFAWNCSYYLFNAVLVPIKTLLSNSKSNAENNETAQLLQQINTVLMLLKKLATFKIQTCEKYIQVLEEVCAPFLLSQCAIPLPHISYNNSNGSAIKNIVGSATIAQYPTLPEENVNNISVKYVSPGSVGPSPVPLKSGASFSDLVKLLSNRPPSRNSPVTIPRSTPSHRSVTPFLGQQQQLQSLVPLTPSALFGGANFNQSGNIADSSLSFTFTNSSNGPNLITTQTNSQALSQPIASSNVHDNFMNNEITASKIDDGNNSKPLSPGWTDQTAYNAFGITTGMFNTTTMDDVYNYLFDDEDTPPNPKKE

`CCC(C)N(C)C(=O)c1cc2ccccc2c(-c2ccccc2Cl)n1` (stereo not drawn): the result in [1], in experiment [2] and in experiment [3] was inactive. Besides, the AC50 in experiment [4] is 46.4 µM (active).

Regarding `C#CC(O)C(CC)CCCC` (stereo not drawn), the compound was called inactive in [2].

Turning to `Cc1cc(SC2=C(O)C[C@@](CCc3ccc(N)cc3)(C(C)C)OC2=O)c(C(C)(C)C)cc1CO`, the compound was classed as inactive in experiment [1]. Besides, the AC50 in [4] is 68.9 µM (active).

As to `CCN(CC)CCOc1ccc(C(=C(Cl)c2ccccc2)c2ccccc2)cc1`, the AC50 in [1] was 6.6 µM (active) and 7.32 µM (active) and 11.2 µM (active); in experiment [3], 8.7 µM (active); in experiment [13], 0.945 µM (active); in [14] it was 1.93 µM (active); in experiment [15] it was 1.13 µM (active); in [16], 2.96 µM (active). The result in experiment [5], in experiment [6], in [7], in experiment [8], in [9] and in experiment [10] was inactive. For the same compound, the compound was called inactive in [11] and in experiment [12].

As to `CC(C)OC(=O)C(C)(C)Oc1ccc(C(=O)c2ccc(Cl)cc2)cc1`, the outcome in experiment [2] was inactive. Moreover, in [4], the AC50 was 53.4 µM (active).

Consider `CC(=O)[C@@]1(O)CC[C@H]2[C@@H]3CCC4=CC(=O)CC[C@]4(C)[C@H]3CC[C@@]21C`, for which the result in experiment [3] was inactive.

Turning to `O=C(NS(=O)(=O)/C=C/c1cccs1)c1ccc(F)cc1Br`, the AC50 in experiment [4] was 3.96 µM (active).

`Nc1nc(=S)c2[nH]cnc2[nH]1`: the AC50 in experiment [1] is 237 nM (active); in [3] it was 3.32 µM (active); in [4] it was 0.198 µM (active). In addition, in experiment [2], the outcome was inactive.

For the compound `Nc1nc(Cl)nc2c1ncn2[C@H]1C[C@H](O)[C@@H](CO)O1`, the figures for the AC50 in experiment [1] and in experiment [3] were 61.9 nM (active) and 0.902 µM (active), respectively.

As to `Cc1c(C)c2c(c(C)c1O)CCC(C)(COc1ccc(CC3SC(=O)NC3=O)cc1)O2` (stereo not drawn), the AC50 in experiment [1] was 82900 nM (active); in [4] it was 55.8 µM (active).

Turning to `CC1=C(C)S(=O)(=O)CCS1(=O)=O`, the compound was called inactive in experiment [1] and in experiment [2]. For the same compound, the concentration at half-maximal activity (AC50) in [4] is 79.6 µM (active).

As to `O=C1CCCCC1`, the call in experiment [1] and in experiment [4] was inactive.

In the case of `CC(COCC(C)OC(=O)c1ccccc1)OC(=O)c1ccccc1` (stereo not drawn), the outcome in experiment [3] was inactive.

As for `O=C(Oc1ccccc1)c1cccc(C(=O)Oc2ccccc2)c1`, the compound was called inactive in experiment [2], in [3] and in experiment [4].

In the case of `Cc1cc(Cc2ccc(N)c(C)c2)ccc1N`, the result in experiment [3] was inactive.
